Screens deposited in PubChem BioAssay by Center for Chemical Genomics, University of Michigan.
The full list was thinned out, with hits kept by preference.
Dicer processing = inhibitors of human Dicer processing of pre-microRNA; cat-ELCCA pre-miR-21 Dicer processing, chemiluminescence; hits give high values; z-score at 25 µM; hit rate 6% among 47,000; AID 1347074; in the data active means z-score above about 3, passing the limit was not always enough;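 further: plate controls were vehicle for no effect and no enzyme for full effect; higher signal means more uncleaved substrate so more Dicer inhibition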
The depositor's hits bear a star.

SMILES | Dicer processing
CCOc1ccc(NC(=O)/C=N/O)cc1 | 2.1
O=C1c2ccccc2NC(c2ccccc2O)N1c1ccc(F)cc1 (stereo unspecified) | -0.68
COC(=O)c1cncc(C(=O)OC)c1 | -1.1
O=c1[nH]c2ccccc2c(=O)n1CCSc1ccccc1 | -0.98
CC1=C(C(=O)Nc2ccc(C)cn2)C(c2ccc(Br)cc2)C2=C(CC(C)(C)CC2=O)N1 (stereo unspecified) | 0.5
O=C(CN1CCOCC1)N1c2ccccc2CCc2ccccc21 | 2.6
CCc1ccc(C2c3c(oc4ccccc4c3=O)C(=O)N2c2nc(C)c(C)s2)cc1 (stereo unspecified) | -0.16
O=C1C(=O)N(c2ccccc2)C(=S)/C1=C(\O)c1ccc(Cl)cc1 | -2.2
N#CC(=Nc1ccc(F)cc1F)C1=C(O)c2ccccc2C1=O | -3.2
C#CC(C)(C)N1CN=C(SC)NC1 | -0.47
COC(=O)c1c(NC(=O)CSc2ncnc3sc(C)c(C)c23)sc2c1CCCC2 | -2.3
COc1cc([C@@H]2Nc3c(C)cccc3[C@@H]3C=CC[C@@H]32)cc(Br)c1OC | 1.3
Cc1c(C)c(C)c(CSC2=NCCC2)c(C)c1C | -0.75
CC(=O)Nc1ccc2nc(NC(C)=O)sc2c1 | 3.2*
COc1cc(O)ccc1C1Nc2ccccc2-c2cc(C)nn21 (stereo unspecified) | 0.34
COC(=O)C1(C(=O)OC)C2C3C4CC5C6C4C2C6C1C53 (stereo unspecified) | 5.4*
CCOC(=O)/C(C#N)=C(/SC)N(C)C | 0.7
CNC(=O)NNC(=O)c1ccc(C(C)(C)C)cc1 | -2.4
COc1ccc(OC)c(C(=O)c2coc3ccc(O)c(CN(C)C)c23)c1 | 0.83
CCOC(=O)c1c(N/N=C\c2ccccc2Cl)n[nH]c1C | 0.78
O=C(Nc1sc2c(c1C(=O)Nc1ccccc1)CCCCC2)c1cccs1 | 1.5
Cc1c(NC(=S)Nc2ccccc2Cl)c(=O)n(-c2ccccc2)n1C | -0.96
COc1ccc(-n2ccsc2=S)cc1 | 4.7*
Clc1ccc(-n2ncnc2-c2ccccc2)cc1 | -0.28
O=S(=O)(Nc1ccc2c(c1)OCO2)c1ccc(Cl)cc1 | -0.39
SMILES | Dicer processing
O=C(Nc1cccc2cccnc12)c1cccs1 | -1.1
O=c1[nH]c2c(sc3nnc(-c4ccccc4)c(-c4ccccc4)c32)c(=O)n1-c1ccc(Cl)cc1 | 1.4
COc1ccc(-n2c(/C=C/N(C)C)c([N+](=O)[O-])c3ccc(O)c(CN(C)C)c32)cc1 | 3.5*
C=CCOc1ccc(C2C(C(=O)OC)=C(C)NC3=C2C(=O)c2ccccc23)cc1 (stereo unspecified) | -1.9
CN(C)S(=O)(=O)c1ccc2c3c(cccc13)C(=O)N2C(=O)c1cccnc1 | -1.3
C=CCn1c(NCc2ccccc2OC)nc2ccccc21 | -0.63
O=C(NCc1ccc2c(c1)OCO2)N1CCOCC1 | -1.5
CC1(C)CC(=O)C2=C(C1)Nc1cc3c(cc1C2c1ccc(F)cc1)OCO3 (stereo unspecified) | 1.8
CCc1ccc(-n2nnnc2/C=C/N(C)C)cc1 | 1.7
CCOCCOC(=O)COc1ccc2c(=O)c(Oc3cc(C)ccc3C)coc2c1 | 3.4*
Cc1cc(C)c(C(=O)Nc2ccccc2)c(CC(C)(C)C(=O)O)c1 | 4.7*
CC(C)CC(NC1CCS(=O)(=O)C1)C(=O)O (stereo unspecified) | 1.2
CCOC(=O)/C(C#N)=C/N(/N=C/c1ccccc1)c1ccccc1 | -0.03
CCOC(=O)c1c(NC(=O)CCC(=O)OC)sc2c1CCCC2 | -1.2
OCCCc1nc2n(n1)C(c1ccc(Cl)cc1)C=C(c1ccccc1)N2 (stereo unspecified) | 2.2
Cc1csc2c(=O)n(CCSc3ccc(Cl)cc3)c(=O)[nH]c12 | 3.1*
O=C(NCc1ccccc1)NCc1ccccc1 | 3.6*
Cc1cc2nnc(C(=O)NN)c(C)n2n1 | -3.8
COc1cc2nc(C(C)(C)C)oc(=O)c2cc1OC | 4.1*
CSc1nnc(-c2ccc(C(C)(C)C)cc2)o1 | 1.5
CC1=NN(c2cc(Cl)cc(Cl)c2)C(=O)CC1 | -1.3
COc1ccc(-n2nc3ccc(N)cc3n2)cc1 | -4.1
CCOC(=O)CSc1nc(C)cc(C)c1C#N | -0.01
Clc1ccc(OCc2nc3c4c5c(sc4ncn3n2)CCCC5)cc1 | 1.2
O=C1/C(=C\c2ccccc2)SC(=S)N1c1cccc(Br)c1 | 4*
CN(CCc1ccccn1)Cc1ccc(Cl)cc1 | 3.7*
C=CCOC(=O)Oc1ccc2c(=O)c(Oc3cc(C)ccc3C)coc2c1 | 1.3
CCc1nc(-c2ccc(-c3ccc(C)cc3)nc2OC)no1 | 0.47
Fc1cccc(Cl)c1CSc1nncn1-c1ccc(OCc2ccccc2)cc1 | -0.92
COc1ccc(C2C(C(=O)OC3CCCCC3)=C(C)NC3=C2C(=O)CCC3)cc1 (stereo unspecified) | 0.6
